Assay results reported in the supplement of paper PMC10338343.
± gives the standard deviation.

system: MILI (PIWIL2) piRISC loaded with L1MC piRNA (26 nt); experiment: pre-steady-state target cleavage rate (min^-1); guide: L1MC piRNA 5'p-UAACUAAAUACUAUGCAAGCUGUAGG; MIWI and MILI are mouse PIWI proteins and EfPiwi is from a freshwater sponge; tags in brackets are library labels; higher = faster piRNA-guided slicing of the target; settings: auxiliary factor: 500 nM mouse GTSF1
Method in brief: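 Cleave-'n-Seq: 1 nM active affinity-purified piRISC with one synthetic guide and 0.1 nM transcribed, DNA-blocked target RNA library were mixed, with or without 500 nM GTSF1 partner protein, in HEPES–potassium acetate buffer at 33 °C for 0–8 or 0–960 min. Uncleaved targets were sequenced and normalised to depth and to weakly complementary targets, three trials were pooled, and k3 was capped at 0.0001 min^-1. The pre-steady-state cleavage rate was fitted […].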

Sequence	pre-steady-state target cleavage rate
UCCUGCUACAGCAUUGCAUAGUAUUUAGUUA	0.286 ± 0.02
UCCUGGAUGUGCUUGCAUAGUACUUAGUUA	0.105 ± 0.022
UCCUCCUUCAGCUUGCAUAGUAAUUAGUUA	0.211 ± 0.021
UCCUGGAUGUGUUUGCAUAGUAUUUAGUUA	0.16 ± 0.019
UCCUGGAUGAGCUUGCAUAGUAUUUAAGUUA	0.153 ± 0.025
UCCUGGUAGAGCUUGCAUUGUAUUUAGUUA	0.18 ± 0.015
UCCUGGUACAGCUUGCAUAGUAUAUAGUUA	0.274 ± 0.041
UCCUCCUACAGCUUGACAUAGUAUUUAGUUA	0.267 ± 0.018
UCCUGCUUGAGCUUGCAUAGUAUUUAGUUA	0.22 ± 0.019
UCCUGCUACAGCUUGCAUAGUAAUUAGUUA	0.271 ± 0.028
UCCUGGUACAGCUCUGCAUAGUAUUUAGUUA	0.243 ± 0.018
UCCUGGUUCAGGUUGCAUAGUAUUUAGUUA	0.21 ± 0.023
UCCUCCUACAUGCUUGCAUAGUAUUUAGUUA	0.149 ± 0.018
UCCUGGAACUGCUUGCAAAGUAUUUAGUUA	0.117 ± 0.01
UCCUGGAACAGCUUGCAUUGUAUUUAGUAA	0.17 ± 0.02
UCCUGCUACAGCUUGCUUACUAUUUAGUUA	0.114 ± 0.016
UCCUGGAUCAGCUUGCAUAGUUUUAAGUUA	0.0366 ± 0.008
UCCUGGUACAGCUUGCAUAGUAUUUAGUGUA	0.143 ± 0.021
UCCUCCUACACGCUUGCAUAGUAUUUAGUUA	0.207 ± 0.013
UCCUGGAACAGCUUGCAUAGUAUAUAGUUA	0.296 ± 0.029

Sequence	pre-steady-state target cleavage rate
UCCUGGAUCAGGUUGCAUAGUAAUUAGUUA	0.152 ± 0.015
UCCUGCUACAGCUUGCAUAUUAUUUAGUUA	0.11 ± 0.016
UCCUGGAUCAGGUUGCAUUGUAUUUAGUUA	0.115 ± 0.0091
UCCUGGAUGUGCUUGCAUAGUAUUAAGUUA	0.162 ± 0.025
UCCUGGAACAGCUGGCAUAGUAUUUAGUUA	0.17 ± 0.012
UCCUGGAUCACCUUGCAUAGUAAUUAGUUA	0.198 ± 0.03
UCCUGCUACAGCUUCCAUUGUAUUUAGUUA	0.157 ± 0.029
UCCUCCUACAGCUUGCAUUGUUUUUAGUUA	0.0161 ± 0.0055
UCCUGGAUCAGCUUGGAAAGUAUUUAGUUA	0.0767 ± 0.01
UCCUGGAACAGCUUGGAUAGUAUAUAGUUA	0.215 ± 0.027
UCCUGGAUCAGCUUGCAAAGUAUUUAGUUA	0.151 ± 0.015
UCCUCCUACAGCUCUGCAUAGUAUUUAGUUA	0.276 ± 0.014
UCCUCGCUACAGCUUGCAUAGUAUUUAGUUA	0.276 ± 0.02
UCCUCCUACAGCUUGCAUAGUAUUUGGUUA	0.279 ± 0.024
UCCUGGUAGAGCUUGCAUAGUUUUUAGUUA	0.0231 ± 0.005
UCCUGGAAGAGCUUGGAUAGUAUUUAGUUA	0.178 ± 0.0086
UCCUGGAUAAGCUUGCAUAGUAUUUAGUUA	0.276 ± 0.017
UCCUGGAACAGCAUGCAUAGUAUUUAGUAA	0.214 ± 0.019
UCCUGCUACACCUUGCAUAGUAUUUAGUAA	0.192 ± 0.035
UCCUGGUACAGCUUGCAUAAUAUUUAGUUA	0.338 ± 0.068

same assay, conditions: auxiliary factor: none (no GTSF1)

Sequence	pre-steady-state target cleavage rate
UCCUGCUACAGCAUUGCAUAGUAUUUAGUUA	0.0108 ± 0.0036
UCCUGGAUGUGCUUGCAUAGUACUUAGUUA	0.00413 ± 0.0024
UCCUCCUUCAGCUUGCAUAGUAAUUAGUUA	0.00503 ± 0.002
UCCUGGAUGUGUUUGCAUAGUAUUUAGUUA	0.00817 ± 0.0033
UCCUGGAUGAGCUUGCAUAGUAUUUAAGUUA	0.00993 ± 0.0029
UCCUGGUAGAGCUUGCAUUGUAUUUAGUUA	0.00645 ± 0.0026
UCCUGGUACAGCUUGCAUAGUAUAUAGUUA	0.00795 ± 0.0034
UCCUCCUACAGCUUGACAUAGUAUUUAGUUA	0.00554 ± 0.0024
UCCUGCUUGAGCUUGCAUAGUAUUUAGUUA	0.00599 ± 0.0022
UCCUGCUACAGCUUGCAUAGUAAUUAGUUA	0.00539 ± 0.0023
UCCUGGUACAGCUCUGCAUAGUAUUUAGUUA	0.00792 ± 0.0029
UCCUGGUUCAGGUUGCAUAGUAUUUAGUUA	0.0182 ± 0.005
UCCUCCUACAUGCUUGCAUAGUAUUUAGUUA	0.0058 ± 0.002
UCCUGGAACUGCUUGCAAAGUAUUUAGUUA	0.00518 ± 0.0021
UCCUGGAACAGCUUGCAUUGUAUUUAGUAA	0.00563 ± 0.0025
UCCUGCUACAGCUUGCUUACUAUUUAGUUA	0.00371 ± 0.0023
UCCUGGAUCAGCUUGCAUAGUUUUAAGUUA	0.00531 ± 0.0024
UCCUGGUACAGCUUGCAUAGUAUUUAGUGUA	0.00896 ± 0.0033
UCCUCCUACACGCUUGCAUAGUAUUUAGUUA	0.00734 ± 0.0025
UCCUGGAACAGCUUGCAUAGUAUAUAGUUA	0.00847 ± 0.0025

Sequence	pre-steady-state target cleavage rate
UCCUGGAUCAGGUUGCAUAGUAAUUAGUUA	0.00739 ± 0.0017
UCCUGCUACAGCUUGCAUAUUAUUUAGUUA	0.00413 ± 0.0024
UCCUGGAUCAGGUUGCAUUGUAUUUAGUUA	0.00671 ± 0.0024
UCCUGGAUGUGCUUGCAUAGUAUUAAGUUA	0.00745 ± 0.0021
UCCUGGAACAGCUGGCAUAGUAUUUAGUUA	0.00801 ± 0.003
UCCUGGAUCACCUUGCAUAGUAAUUAGUUA	0.00446 ± 0.0029
UCCUGCUACAGCUUCCAUUGUAUUUAGUUA	0.00322 ± 0.0022
UCCUCCUACAGCUUGCAUUGUUUUUAGUUA	0.0039 ± 0.002
UCCUGGAUCAGCUUGGAAAGUAUUUAGUUA	0.00552 ± 0.0021
UCCUGGAACAGCUUGGAUAGUAUAUAGUUA	0.00403 ± 0.0027
UCCUGGAUCAGCUUGCAAAGUAUUUAGUUA	0.00946 ± 0.0023
UCCUCCUACAGCUCUGCAUAGUAUUUAGUUA	0.00692 ± 0.0018
UCCUCGCUACAGCUUGCAUAGUAUUUAGUUA	0.00839 ± 0.0032
UCCUCCUACAGCUUGCAUAGUAUUUGGUUA	0.00706 ± 0.0026
UCCUGGUAGAGCUUGCAUAGUUUUUAGUUA	0.00498 ± 0.0023
UCCUGGAAGAGCUUGGAUAGUAUUUAGUUA	0.00531 ± 0.0023
UCCUGGAUAAGCUUGCAUAGUAUUUAGUUA	0.0122 ± 0.0029
UCCUGGAACAGCAUGCAUAGUAUUUAGUAA	0.00404 ± 0.0034
UCCUGCUACACCUUGCAUAGUAUUUAGUAA	0.00445 ± 0.0026
UCCUGGUACAGCUUGCAUAAUAUUUAGUUA	0.0064 ± 0.0032
